Measurements taken from publication PMC7862700, “An all-to-all approach to the identification of sequence-specific readers for epigenetic DNA modifications on cytosine”.

Experiments:
Test in all cases: DAPPL (digital affinity profiling via proximity ligation, sequencing); 10 mM Tris-HCl pH 7.5, 50 mM NaCl, 1 mM DTT, 4% glycerol, room temperature, 30 min; GST-TFs on glutathione beads, 16-mer random dsDNA library, 0.1% formaldehyde crosslink after washing; high values mean tight binding
FLI1 = target: T1, FLI1 (Homo sapiens, UniProt Q01543 1-452); settings: protein: recombinant; tags: N-terminal GST; dsDNA, one strand shown
T1 sequence: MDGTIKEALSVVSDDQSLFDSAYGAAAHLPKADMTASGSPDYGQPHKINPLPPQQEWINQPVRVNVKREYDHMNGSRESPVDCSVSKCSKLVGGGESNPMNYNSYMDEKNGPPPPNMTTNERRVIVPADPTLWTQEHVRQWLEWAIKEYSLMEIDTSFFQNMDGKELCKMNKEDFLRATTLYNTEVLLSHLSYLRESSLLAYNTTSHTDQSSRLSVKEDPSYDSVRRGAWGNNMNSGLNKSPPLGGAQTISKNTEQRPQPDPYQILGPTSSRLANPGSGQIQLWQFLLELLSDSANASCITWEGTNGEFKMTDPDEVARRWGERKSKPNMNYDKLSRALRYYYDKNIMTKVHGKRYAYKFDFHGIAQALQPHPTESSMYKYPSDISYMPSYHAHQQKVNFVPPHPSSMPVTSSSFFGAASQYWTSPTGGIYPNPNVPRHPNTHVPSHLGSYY
Outline: (§1)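 Binding signal is each hexamer's read frequency for a factor divided by its frequency in the tag-only sample. The factors were GST-fused human transcription factors from yeast, captured on glutathione beads, DNA-barcoded and pooled with that sample. Pools were incubated with 200 nmole of a random double-stranded 16-mer DNA library in Tris/NaCl/DTT/glycerol buffer at room temperature for 30 min, then washed, crosslinked with 0.1% formaldehyde, proximity-ligated with BsaI/T4 ligase (1 h, 37 °C), PCR-amplified and sequenced on an Illumina NextSeq500.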

ELK1 = target: T2, ELK1 (Homo sapiens, UniProt P19419 1-428); settings: protein: recombinant; tags: N-terminal GST; dsDNA, one strand shown
T2 sequence: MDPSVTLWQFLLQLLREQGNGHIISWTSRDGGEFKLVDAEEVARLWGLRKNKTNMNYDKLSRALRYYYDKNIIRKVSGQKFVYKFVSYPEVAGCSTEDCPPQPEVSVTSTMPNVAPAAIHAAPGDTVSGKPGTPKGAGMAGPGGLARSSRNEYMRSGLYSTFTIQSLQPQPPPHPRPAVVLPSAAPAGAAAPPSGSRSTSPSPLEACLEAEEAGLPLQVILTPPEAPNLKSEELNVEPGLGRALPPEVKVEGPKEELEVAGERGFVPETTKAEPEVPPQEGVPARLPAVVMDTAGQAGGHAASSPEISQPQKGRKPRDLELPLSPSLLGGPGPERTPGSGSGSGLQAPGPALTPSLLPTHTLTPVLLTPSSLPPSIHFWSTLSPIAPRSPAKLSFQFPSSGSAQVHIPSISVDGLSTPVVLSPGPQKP
Outline: as §1

GABPA = target: T3, GABPA (Homo sapiens, UniProt Q06546 1-454); settings: protein: recombinant; tags: N-terminal GST; dsDNA, one strand shown
T3 sequence: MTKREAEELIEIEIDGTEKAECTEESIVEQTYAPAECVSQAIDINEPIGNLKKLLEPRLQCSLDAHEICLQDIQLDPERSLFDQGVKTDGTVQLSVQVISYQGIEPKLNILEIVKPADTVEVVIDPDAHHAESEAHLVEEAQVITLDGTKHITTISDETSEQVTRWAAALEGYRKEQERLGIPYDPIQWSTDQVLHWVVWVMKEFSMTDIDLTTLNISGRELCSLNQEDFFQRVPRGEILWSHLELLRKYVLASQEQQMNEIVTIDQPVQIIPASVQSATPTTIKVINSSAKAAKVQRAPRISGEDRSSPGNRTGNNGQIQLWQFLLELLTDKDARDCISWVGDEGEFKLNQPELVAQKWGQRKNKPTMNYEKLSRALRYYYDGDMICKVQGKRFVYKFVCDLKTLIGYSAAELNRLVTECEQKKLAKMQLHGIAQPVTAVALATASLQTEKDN
Outline: as §1

ERG = target: T4, ERG (Homo sapiens, UniProt P11308 1-479); settings: protein: recombinant; tags: N-terminal GST; dsDNA, one strand shown
T4 sequence: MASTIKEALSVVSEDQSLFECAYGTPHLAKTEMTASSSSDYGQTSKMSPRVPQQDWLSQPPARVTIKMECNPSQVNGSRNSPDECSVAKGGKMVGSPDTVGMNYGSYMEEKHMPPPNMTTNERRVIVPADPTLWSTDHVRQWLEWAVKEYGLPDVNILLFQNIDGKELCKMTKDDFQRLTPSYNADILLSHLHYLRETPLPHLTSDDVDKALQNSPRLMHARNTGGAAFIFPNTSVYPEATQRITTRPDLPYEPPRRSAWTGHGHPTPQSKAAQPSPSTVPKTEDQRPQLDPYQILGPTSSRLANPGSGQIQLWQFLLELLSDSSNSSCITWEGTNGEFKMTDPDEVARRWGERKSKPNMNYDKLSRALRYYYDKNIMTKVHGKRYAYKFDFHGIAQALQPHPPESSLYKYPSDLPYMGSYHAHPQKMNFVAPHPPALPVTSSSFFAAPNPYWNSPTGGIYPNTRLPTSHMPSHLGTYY
Outline: as §1

ELF1 = ELF1 (Homo sapiens, UniProt P32519 1-619); settings: protein: recombinant; tags: N-terminal GST; dsDNA, one strand shown
Outline: as §1

EHF = target: T5, EHF (Homo sapiens, UniProt Q9NZC4 1-300); settings: protein: recombinant; tags: N-terminal GST; dsDNA, one strand shown
T5 sequence: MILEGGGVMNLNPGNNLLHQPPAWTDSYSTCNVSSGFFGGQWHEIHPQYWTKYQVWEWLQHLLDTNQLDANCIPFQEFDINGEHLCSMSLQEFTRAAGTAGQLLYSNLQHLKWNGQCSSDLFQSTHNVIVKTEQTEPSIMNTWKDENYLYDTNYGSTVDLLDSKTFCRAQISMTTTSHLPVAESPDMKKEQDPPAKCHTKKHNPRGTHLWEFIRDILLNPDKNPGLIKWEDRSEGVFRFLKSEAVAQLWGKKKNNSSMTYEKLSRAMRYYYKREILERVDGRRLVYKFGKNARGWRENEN
Outline: as §1

SPI1 = SPI1 (Homo sapiens, UniProt P17947 1-270); settings: protein: recombinant; tags: N-terminal GST; dsDNA, one strand shown
Outline: as §1

SPIB = SPIB (Homo sapiens, UniProt Q01892 1-262); settings: protein: recombinant; tags: N-terminal GST; dsDNA, one strand shown
Outline: as §1

ELK3 = target: T6, ELK3 (Homo sapiens, UniProt P41970 1-407); settings: protein: recombinant; tags: N-terminal GST; dsDNA, one strand shown
T6 sequence: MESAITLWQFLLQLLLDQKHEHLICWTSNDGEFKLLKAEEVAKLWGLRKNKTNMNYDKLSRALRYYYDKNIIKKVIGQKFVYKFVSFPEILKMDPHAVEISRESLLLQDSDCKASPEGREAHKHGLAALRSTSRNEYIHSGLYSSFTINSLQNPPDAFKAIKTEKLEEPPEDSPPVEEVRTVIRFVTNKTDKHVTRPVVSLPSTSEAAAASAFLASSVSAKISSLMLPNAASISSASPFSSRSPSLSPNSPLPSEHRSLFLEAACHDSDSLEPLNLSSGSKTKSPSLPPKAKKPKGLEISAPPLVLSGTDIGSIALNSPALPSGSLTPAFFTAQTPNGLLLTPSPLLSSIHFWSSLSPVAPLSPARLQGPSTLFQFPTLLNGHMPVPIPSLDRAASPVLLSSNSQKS
Outline: as §1

FEV = target: T7, FEV (Homo sapiens, UniProt Q99581 1-238); settings: protein: recombinant; tags: N-terminal GST; dsDNA, one strand shown
T7 sequence: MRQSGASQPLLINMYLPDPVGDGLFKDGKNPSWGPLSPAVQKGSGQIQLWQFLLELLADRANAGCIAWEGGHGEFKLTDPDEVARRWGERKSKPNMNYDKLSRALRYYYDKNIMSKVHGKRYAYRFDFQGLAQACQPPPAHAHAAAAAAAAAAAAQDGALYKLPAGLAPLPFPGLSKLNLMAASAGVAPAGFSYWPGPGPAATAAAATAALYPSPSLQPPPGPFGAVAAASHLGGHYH
Outline: as §1

ETV5 = ETV5 (Homo sapiens, UniProt P41161 1-510); settings: protein: recombinant; tags: N-terminal GST; dsDNA, one strand shown
Outline: as §1

HSF1 = HSF1 (Homo sapiens, UniProt Q00613 1-529); settings: protein: recombinant; tags: N-terminal GST; chain copies: 3; dsDNA, one strand shown
Outline: as §1

SPIC = target: T8, SPIC (Homo sapiens, UniProt Q8N5J4 1-248); settings: protein: recombinant; tags: N-terminal GST; dsDNA, one strand shown
T8 sequence: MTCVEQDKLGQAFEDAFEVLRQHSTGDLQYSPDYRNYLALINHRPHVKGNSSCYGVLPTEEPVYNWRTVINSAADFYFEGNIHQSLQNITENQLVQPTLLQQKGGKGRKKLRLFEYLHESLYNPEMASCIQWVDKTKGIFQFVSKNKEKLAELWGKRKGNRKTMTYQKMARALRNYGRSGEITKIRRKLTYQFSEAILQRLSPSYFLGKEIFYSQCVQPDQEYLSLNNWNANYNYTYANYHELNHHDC
Outline: as §1

ELF4 = ELF4 (Homo sapiens, UniProt Q99607 1-663); settings: protein: recombinant; tags: N-terminal GST; dsDNA, one strand shown
Outline: as §1

ELK4 = target: T9, ELK4 (Homo sapiens, UniProt P28324-2 1-405); settings: protein: recombinant; tags: N-terminal GST; dsDNA, one strand shown
T9 sequence: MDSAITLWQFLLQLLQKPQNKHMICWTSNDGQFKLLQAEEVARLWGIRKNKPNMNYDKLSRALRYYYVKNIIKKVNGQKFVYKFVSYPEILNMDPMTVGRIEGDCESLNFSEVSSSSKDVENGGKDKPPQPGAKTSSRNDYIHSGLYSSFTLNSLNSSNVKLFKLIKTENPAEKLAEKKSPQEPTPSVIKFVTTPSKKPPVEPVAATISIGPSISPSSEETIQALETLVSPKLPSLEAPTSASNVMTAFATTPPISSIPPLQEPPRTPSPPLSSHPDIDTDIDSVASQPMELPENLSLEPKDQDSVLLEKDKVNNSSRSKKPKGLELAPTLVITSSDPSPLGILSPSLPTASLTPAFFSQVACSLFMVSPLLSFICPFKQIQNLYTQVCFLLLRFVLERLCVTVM
Outline: as §1

ETV2 = target: T10, ETV2 (Homo sapiens, UniProt O00321 1-342); settings: protein: recombinant; tags: N-terminal GST; dsDNA, one strand shown
T10 sequence: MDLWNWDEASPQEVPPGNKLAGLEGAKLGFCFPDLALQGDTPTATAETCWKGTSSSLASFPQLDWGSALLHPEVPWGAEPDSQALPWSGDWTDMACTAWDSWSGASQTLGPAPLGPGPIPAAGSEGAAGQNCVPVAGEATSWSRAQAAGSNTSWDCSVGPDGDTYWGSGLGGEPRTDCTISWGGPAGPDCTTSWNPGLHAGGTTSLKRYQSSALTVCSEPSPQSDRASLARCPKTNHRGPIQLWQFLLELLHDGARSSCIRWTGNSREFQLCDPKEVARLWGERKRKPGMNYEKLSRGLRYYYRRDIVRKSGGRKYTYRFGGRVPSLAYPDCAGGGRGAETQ
Outline: as §1

ELF3 = target: T11, ELF3 (Homo sapiens, UniProt P78545 1-371); settings: protein: recombinant; tags: N-terminal GST; dsDNA, one strand shown
T11 sequence: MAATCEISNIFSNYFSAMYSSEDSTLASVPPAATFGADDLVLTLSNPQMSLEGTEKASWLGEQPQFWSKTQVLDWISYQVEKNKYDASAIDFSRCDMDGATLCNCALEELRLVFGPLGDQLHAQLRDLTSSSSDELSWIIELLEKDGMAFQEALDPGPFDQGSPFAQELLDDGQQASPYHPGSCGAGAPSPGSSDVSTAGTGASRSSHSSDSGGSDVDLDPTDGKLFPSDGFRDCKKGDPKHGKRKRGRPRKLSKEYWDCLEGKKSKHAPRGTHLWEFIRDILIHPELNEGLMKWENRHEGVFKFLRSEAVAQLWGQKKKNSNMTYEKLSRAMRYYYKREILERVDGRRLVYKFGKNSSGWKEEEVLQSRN
Outline: as §1

CRX = CRX (Homo sapiens, UniProt O43186 1-299); settings: protein: recombinant; tags: N-terminal GST; dsDNA, one strand shown
Outline: as §1

ETV1 = ETV1 (Homo sapiens, UniProt P50549 1-477); settings: protein: recombinant; tags: N-terminal GST; dsDNA, one strand shown
Outline: as §1

Chain of ETV1 (P50549 whole entry): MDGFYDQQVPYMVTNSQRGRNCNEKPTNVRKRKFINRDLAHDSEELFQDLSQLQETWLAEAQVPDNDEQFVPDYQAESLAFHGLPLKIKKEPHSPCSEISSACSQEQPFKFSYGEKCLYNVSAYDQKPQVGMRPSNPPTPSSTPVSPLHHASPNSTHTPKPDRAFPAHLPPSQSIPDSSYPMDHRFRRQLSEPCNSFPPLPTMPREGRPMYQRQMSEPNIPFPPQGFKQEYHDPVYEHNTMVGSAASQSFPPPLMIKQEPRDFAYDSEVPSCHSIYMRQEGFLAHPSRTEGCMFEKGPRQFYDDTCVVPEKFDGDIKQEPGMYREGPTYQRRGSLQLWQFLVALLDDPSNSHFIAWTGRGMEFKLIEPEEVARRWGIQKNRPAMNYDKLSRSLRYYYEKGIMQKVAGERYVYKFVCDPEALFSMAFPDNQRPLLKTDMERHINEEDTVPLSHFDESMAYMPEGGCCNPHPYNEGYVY
Chain of ELF1 (P32519 whole entry): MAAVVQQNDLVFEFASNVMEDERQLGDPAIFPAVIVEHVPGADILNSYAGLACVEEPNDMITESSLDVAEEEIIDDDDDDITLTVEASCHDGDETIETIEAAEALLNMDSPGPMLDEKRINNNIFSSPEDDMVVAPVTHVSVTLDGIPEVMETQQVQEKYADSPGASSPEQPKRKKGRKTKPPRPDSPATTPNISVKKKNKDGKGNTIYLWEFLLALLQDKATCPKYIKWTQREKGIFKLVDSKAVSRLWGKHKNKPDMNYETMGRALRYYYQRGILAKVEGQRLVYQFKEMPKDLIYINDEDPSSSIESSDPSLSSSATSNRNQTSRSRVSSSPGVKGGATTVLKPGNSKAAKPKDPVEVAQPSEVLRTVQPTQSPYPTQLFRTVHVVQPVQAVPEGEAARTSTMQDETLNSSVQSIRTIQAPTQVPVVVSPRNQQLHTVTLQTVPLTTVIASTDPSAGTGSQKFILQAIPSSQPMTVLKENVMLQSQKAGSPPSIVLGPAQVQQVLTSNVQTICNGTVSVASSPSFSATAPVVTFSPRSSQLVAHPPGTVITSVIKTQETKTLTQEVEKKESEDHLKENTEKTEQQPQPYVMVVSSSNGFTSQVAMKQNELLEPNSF
Chain of SPIB (Q01892 whole entry): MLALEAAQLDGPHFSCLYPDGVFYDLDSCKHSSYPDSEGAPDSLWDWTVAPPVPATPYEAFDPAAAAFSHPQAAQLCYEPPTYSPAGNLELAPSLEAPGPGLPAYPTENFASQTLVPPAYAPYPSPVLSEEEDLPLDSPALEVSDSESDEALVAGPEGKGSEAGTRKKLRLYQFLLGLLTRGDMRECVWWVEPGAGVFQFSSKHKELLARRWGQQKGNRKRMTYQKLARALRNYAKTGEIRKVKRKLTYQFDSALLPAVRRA
Chain of ETV5 (P41161 whole entry): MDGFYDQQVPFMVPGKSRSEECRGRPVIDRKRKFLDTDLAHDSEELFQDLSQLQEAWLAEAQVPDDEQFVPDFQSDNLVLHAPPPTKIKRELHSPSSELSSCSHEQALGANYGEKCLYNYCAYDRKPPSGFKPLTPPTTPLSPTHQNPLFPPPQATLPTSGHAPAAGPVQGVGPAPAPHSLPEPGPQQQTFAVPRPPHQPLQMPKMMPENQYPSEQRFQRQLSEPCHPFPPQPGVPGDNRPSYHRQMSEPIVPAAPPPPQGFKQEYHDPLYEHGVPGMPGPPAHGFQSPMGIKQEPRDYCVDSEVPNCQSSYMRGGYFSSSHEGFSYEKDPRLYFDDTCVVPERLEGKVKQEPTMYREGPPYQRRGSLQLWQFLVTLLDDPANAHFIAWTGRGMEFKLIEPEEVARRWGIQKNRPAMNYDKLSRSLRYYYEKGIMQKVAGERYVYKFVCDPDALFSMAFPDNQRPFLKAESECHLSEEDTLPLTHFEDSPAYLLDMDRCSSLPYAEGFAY
Chain of CRX (O43186 whole entry): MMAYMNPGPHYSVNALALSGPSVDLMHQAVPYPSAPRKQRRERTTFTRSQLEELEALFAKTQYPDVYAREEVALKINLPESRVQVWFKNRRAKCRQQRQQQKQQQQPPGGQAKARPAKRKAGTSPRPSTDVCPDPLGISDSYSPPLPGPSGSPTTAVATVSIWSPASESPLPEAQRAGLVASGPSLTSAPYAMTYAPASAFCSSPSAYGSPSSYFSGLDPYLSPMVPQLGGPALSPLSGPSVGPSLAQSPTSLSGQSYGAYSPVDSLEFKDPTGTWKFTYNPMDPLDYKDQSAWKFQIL
Chain of ELF4 (Q99607 whole entry): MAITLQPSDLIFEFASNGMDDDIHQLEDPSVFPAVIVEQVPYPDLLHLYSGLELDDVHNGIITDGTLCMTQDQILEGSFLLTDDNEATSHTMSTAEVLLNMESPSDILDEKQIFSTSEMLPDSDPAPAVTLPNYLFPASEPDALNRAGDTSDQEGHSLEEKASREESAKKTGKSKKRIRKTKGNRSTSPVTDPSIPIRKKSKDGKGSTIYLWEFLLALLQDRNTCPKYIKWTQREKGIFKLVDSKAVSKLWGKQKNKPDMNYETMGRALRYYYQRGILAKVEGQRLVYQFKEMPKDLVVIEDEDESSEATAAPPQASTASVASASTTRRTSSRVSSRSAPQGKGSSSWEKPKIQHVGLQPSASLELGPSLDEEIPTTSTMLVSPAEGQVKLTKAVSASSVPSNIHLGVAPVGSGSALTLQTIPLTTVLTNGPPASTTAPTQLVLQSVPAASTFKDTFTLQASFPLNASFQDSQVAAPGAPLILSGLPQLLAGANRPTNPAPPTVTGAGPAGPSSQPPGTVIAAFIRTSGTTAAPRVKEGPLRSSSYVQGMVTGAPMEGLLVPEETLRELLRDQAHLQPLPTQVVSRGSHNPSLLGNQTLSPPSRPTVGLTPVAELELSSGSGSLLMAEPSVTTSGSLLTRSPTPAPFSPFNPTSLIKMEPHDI
Chain of HSF1 (Q00613 whole entry): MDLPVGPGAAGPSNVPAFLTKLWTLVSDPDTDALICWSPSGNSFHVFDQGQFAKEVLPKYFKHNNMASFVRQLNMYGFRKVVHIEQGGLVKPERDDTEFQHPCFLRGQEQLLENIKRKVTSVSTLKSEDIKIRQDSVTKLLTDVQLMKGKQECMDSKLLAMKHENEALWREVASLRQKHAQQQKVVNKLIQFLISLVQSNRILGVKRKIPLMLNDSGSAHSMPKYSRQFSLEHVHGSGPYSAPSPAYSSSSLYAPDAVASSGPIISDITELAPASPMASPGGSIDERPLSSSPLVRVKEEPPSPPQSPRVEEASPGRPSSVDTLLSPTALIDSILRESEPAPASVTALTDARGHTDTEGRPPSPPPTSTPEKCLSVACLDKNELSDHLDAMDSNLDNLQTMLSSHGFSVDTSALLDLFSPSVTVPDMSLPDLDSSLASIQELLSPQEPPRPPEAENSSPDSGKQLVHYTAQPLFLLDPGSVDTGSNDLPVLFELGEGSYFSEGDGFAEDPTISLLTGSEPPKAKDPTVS

CCCTTT
binding signal (FLI1): 1.47 fold enrichment (6-mer frequency, TF over GST control) | binding signal (ELK1): 1.36 fold enrichment (6-mer frequency, TF over GST control) | binding signal (GABPA): 1.51 fold enrichment (6-mer frequency, TF over GST control) | binding signal (ERG): 1.45 fold enrichment (6-mer frequency, TF over GST control) | binding signal (ELF1): 1.36 fold enrichment (6-mer frequency, TF over GST control) | binding signal (EHF): 1.35 fold enrichment (6-mer frequency, TF over GST control) | binding signal (SPI1): 1.96 fold enrichment (6-mer frequency, TF over GST control) | binding signal (SPIB): 1.49 fold enrichment (6-mer frequency, TF over GST control) | binding signal (ELK3): 1.43 fold enrichment (6-mer frequency, TF over GST control) | binding signal (FEV): 1.46 fold enrichment (6-mer frequency, TF over GST control) | binding signal (ETV5): 1.45 fold enrichment (6-mer frequency, TF over GST control) | binding signal (HSF1): 1.25 fold enrichment (6-mer frequency, TF over GST control) | binding signal (SPIC): 1.34 fold enrichment (6-mer frequency, TF over GST control) | binding signal (ELF4): 1.49 fold enrichment (6-mer frequency, TF over GST control) | binding signal (ELK4): 1.34 fold enrichment (6-mer frequency, TF over GST control) | binding signal (ETV2): 1.33 fold enrichment (6-mer frequency, TF over GST control) | binding signal (ELF3): 1.68 fold enrichment (6-mer frequency, TF over GST control) | binding signal (CRX): 1.35 fold enrichment (6-mer frequency, TF over GST control) | binding signal (ETV1): 1.4 fold enrichment (6-mer frequency, TF over GST control)
